Measured values taken from PubChem BioAssay AID1530 (NMMLSC, 2009).
Screen size: about 290,000 compounds; about 1,000 (0.34%) were called active. This excerpt belongs to a sample that is enriched for actives. Unmarked numbers belong to inactive results. Rule as the data show it: active = percent response above about 24% (passing the limit was not always enough); inactive = the rest.

The compounds below were run on MEKK2 (MAP3K2) mutant PB1 domain binding to MEK5, human (assay: MEK5 binding signal on mutant MEKK2 PB1, primary screen, biochemical, multiplex bead flow cytometry, Alexa488-MEK5 (AID 1530)). Conditions: at 10 µM, stronger effect = higher value.

Which percent response does the source give for Cc1c(C(=O)N2CCN(c3ccc(F)cc3)CC2)oc2c1C(=O)CCC2 here?
Its percent response is 0%.

For COc1ccc(-c2nnc(NC(=O)CS(=O)(=O)c3ccc(Cl)cc3)o2)c(OC)c1, which percent response is on record?
The percent response was 2%.

For Cc1[nH]n(C(N)=S)c(=O)c1N=Nc1ccc(Cl)cc1Cl, which percent response is on record?
Its percent response is 2%.

CC1Sc2ccc(S(=O)(=O)CCC(=O)NCc3ccccc3Cl)cc2NC1=O (centres undefined) was tested. Which percent response did it give?
Its percent response is 11%.

CC(C)CC(=O)N1CCN(Cc2ccccc2Br)CC1 was tested. Which percent response did it give?
The percent response was 24% (active).

Nc1nonc1-n1nnc(C(=O)N/N=C/c2cc(Br)ccc2O)c1CSC1=NCCS1 was tested. Which percent response did it give?
Its percent response is 8%.

CN(C)CCCN(C(=O)c1ccc(S(=O)(=O)N2CCCc3ccccc32)cc1)c1nc2ccc(F)cc2s1 was tested. Which percent response did it give?
Its percent response is 65% (active).

Which percent response does the source give for COc1cccc(C2CC(c3cccs3)=NN2C(=O)CSC2=NCCS2)c1OC (centres undefined) here?
The percent response was 5%.

How did the percent response turn out when CN(C)c1nc(Nc2ccc(Cl)c(Cl)c2)nc(N(C)C)n1 was run?
Its percent response is 0%.

For CCOC(=O)C1=C(CN2CCc3ccccc32)NC(=O)NC1c1cc(C)ccc1C (centres undefined), which percent response is on record?
The percent response was 5%.

Which percent response does the source give for Cc1noc(C)c1C(=O)NCCc1ccc(S(N)(=O)=O)cc1 here?
Its percent response is 2%.

OC(CNCCc1ccc(Cl)cc1Cl)COc1ccccc1 (centres undefined) was tested. Which percent response did it give?
Its percent response is 11%.

With O=c1c2c3c(sc2n(CCN2CCCC2)c(=O)n1Cc1ccccc1)CCCCC3 as the compound, how does the percent response read?
The percent response was 1%.

COc1ccc(CCNC(=O)CSc2nnc3ccc(-c4ccncc4)nn23)cc1 was tested. Which percent response did it give?
The percent response was 146% (active).

Which percent response does the source give for CC1(C)C=Cc2c(ccc3c2OC[C@@H](c2ccc(O)cc2O)C3)O1 here?
The percent response was 2%.

How did the percent response turn out when CCOc1ccc(Br)cc1CSC(=N)N was run?
The percent response was -1%.

With COc1cc(C(C(=O)NC2CCCC2)N(C(=O)c2ccco2)c2ccccc2C(C)=O)cc(OC)c1OC (centres undefined) as the compound, how does the percent response read?
The percent response was 6%.

For CN(Cc1ccccn1)Cc1nc(-c2ccc(Cl)cc2)no1, which percent response is on record?
The percent response was -10%.

How did the percent response turn out when Clc1ccc2nc(CSc3ccccc3)cn2c1 was run?
The percent response was 2%.

With CN1CCN(c2ccc(S(=O)(=O)N3CCCCC3)cc2NC(=O)Cc2ccccc2F)CC1 as the compound, how does the percent response read?
The percent response was 0%.

With Cc1cc(NC(=O)c2cnn3cccnc23)n(-c2ccccc2)n1 as the compound, how does the percent response read?
Its percent response is 5%.

Which percent response does the source give for COc1ccc(CCN2C(=O)C(C)=C(C)C2=O)cc1OC here?
The percent response was 1%.

With COc1cccc(OCCCN2CCCCCC2)c1 as the compound, how does the percent response read?
Its percent response is -3%.

Which percent response does the source give for Cc1ccc([N+](=O)[O-])c(OCCCNCC(C)O)c1 (centres undefined) here?
The percent response was 7%.

With COc1ccc(C2NC(=O)C(=O)/C2=C(\O)c2ccc(Cl)cc2)cc1OC (centres undefined) as the compound, how does the percent response read?
The percent response was 5%.

How did the percent response turn out when Cc1ccc(S(=O)(=O)NC(=O)N2CCCC(C)(C)C2)cc1 was run?
Its percent response is 24% (active).

For O=C(NC1=NCCS1)[C@H](Cc1ccccc1)N1C(=O)c2ccccc2C1=O, which percent response is on record?
The percent response was 0%.

With Cc1ccc2c(c1)C1CN(C)CCC1N2S(=O)(=O)c1ccc(Oc2ccc([N+](=O)[O-])cc2)cc1 (centres undefined) as the compound, how does the percent response read?
Its percent response is 63% (active).

How did the percent response turn out when CCCCCCCCCCOC(=O)Cn1c(COc2cccc(OC)c2)[n+](C)c2ccccc21 was run?
The percent response was 81% (active).

With O=C(CC1NCCNC1=O)Nc1cc(Cl)cc(Cl)c1 (centres undefined) as the compound, how does the percent response read?
The percent response was 2%.

For CC(=O)c1ccc(S(=O)(=O)N2CCN(c3nc4c(C)c(C)ccc4cc3C#N)CC2)cc1, which percent response is on record?
Its percent response is 1%.

How did the percent response turn out when CCCc1cc(=O)[nH]c(SCC(=O)N2C(C)CCCC2C)n1 (centres undefined) was run?
The percent response was 12%.

For Cc1ccc(NC(=O)CSCC(=O)N2CCOCC2)cc1, which percent response is on record?
Its percent response is 3%.

Cc1ccc2c(c1)N(CC(=O)N(Cc1ccccn1)Cc1ccco1)C(=O)C(C(C)C)O2 (centres undefined) was tested. Which percent response did it give?
Its percent response is 3%.

For O=C(OCc1cc2ccccc2[nH]c1=O)c1cccnc1, which percent response is on record?
Its percent response is 8%.

Which percent response does the source give for Cc1cc(C)n(CC(O)COc2ccc(C(C)(C)C)cc2)n1 (centres undefined) here?
Its percent response is -1%.

For CCC(C)[C@H]1COCCS(=O)(=O)N1Cc1ccc(C)cc1 (some centres undefined), which percent response is on record?
The percent response was -5%.

With Cc1ccc2nc(-c3ccc(NC(=O)CN(C)S(=O)(=O)c4ccccc4)cc3)sc2c1 as the compound, how does the percent response read?
Its percent response is -5%.

For O=S(=O)(NC1CCCCC1N1CCC(O)CC1)c1ccc(Cl)cc1 (centres undefined), which percent response is on record?
The percent response was 2%.

O=C(Nc1ccc(Cl)cn1)c1cnn2cccnc12 was tested. Which percent response did it give?
Its percent response is 26% (active).

Which percent response does the source give for CN1C(=O)/C(=C/c2ccc(C(=O)NC3CCCC3)cc2)Oc2ccccc21 here?
The percent response was 2%.

Which percent response does the source give for CCOC(=O)N1CCN(C(=O)C2CCN(S(=O)(=O)c3cc(Cl)ccc3OCC)CC2)CC1 here?
Its percent response is 5%.

O=C(Nc1ccc(Cl)cn1)c1ccc2c(c1)OCCO2 was tested. Which percent response did it give?
Its percent response is -5%.

Which percent response does the source give for Cc1c(CCOC(=O)c2cc([N+](=O)[O-])ccc2Cl)sc[n+]1CCCCS(=O)(=O)[O-] here?
Its percent response is -1%.

With Cc1ccc(-c2noc(C3CCCN(C(=O)c4cccc(Cl)c4)C3)n2)o1 (centres undefined) as the compound, how does the percent response read?
The percent response was -3%.

How did the percent response turn out when Cn1c(=NC(=O)CSCC(=O)N2CCCCC2)sc2ccccc21 was run?
The percent response was 28% (active).

For CCN1CCN(CCNC(=O)c2ccc3c(c2)NC(=O)/C(=C\c2ccc(OC)c(OC)c2)S3)CC1, which percent response is on record?
Its percent response is 17%.

How did the percent response turn out when CC(=O)Nc1ccc(Nc2c3ccccc3nc3ccccc23)cc1 was run?
The percent response was 3%.

Which percent response does the source give for O=C(NCCCN1CCCCCC1)c1ccc(N2CCCC2=O)cc1 here?
Its percent response is 31% (active).

Which percent response does the source give for CCOC(=O)CC1C(=O)NCCN1c1nc2c(C)cccn2c(=O)c1/C=C1\SC(=S)N(C(C)CC)C1=O (centres undefined) here?
Its percent response is -23%.

For C/C(=N\NC(=O)c1ccc(NS(=O)(=O)c2cccs2)cc1)c1ccc2ccccc2c1, which percent response is on record?
Its percent response is -4%.

Which percent response does the source give for CCn1cc(CN2CCC(C(=O)Nc3cccc(-c4cccc(Cl)c4)c3)CC2)c(C)n1 here?
Its percent response is 35% (active).

Which percent response does the source give for COc1ccc(S(=O)(=O)NCCc2cc3ccc(C)c(C)c3[nH]c2=O)cc1 here?
The percent response was 1%.

How did the percent response turn out when Cc1ccc(CNC(=O)c2ccc3c(c2)S(=O)(=O)c2ccccc2C3=O)cc1 was run?
Its percent response is 6%.

How did the percent response turn out when Cc1ccc(C(=O)NCCN2CCOCC2)cc1C was run?
Its percent response is -1%.

Which percent response does the source give for CC(C)(c1ccccc1)c1ccc(OCCN)cc1 here?
Its percent response is 0%.

For CN(C(=O)CN1C(=O)CCSc2ccc(S(=O)(=O)N3CCCC3)cc21)c1ccccc1, which percent response is on record?
The percent response was 1%.

For CCOc1ccc(NC(=O)NNC(=O)c2ccc(Cl)cc2Cl)cc1, which percent response is on record?
Its percent response is -5%.

Which percent response does the source give for COc1cccc(OCC(=O)Nc2ccccc2C(N)=O)c1 here?
Its percent response is 9%.

For NC(N)=N/N=C/c1ccc(OCc2ccc(Cl)cc2Cl)cc1, which percent response is on record?
Its percent response is 52% (active).

CCCCNC(=O)N1CCCC(N(C)CCc2ccc(OC)c(OC)c2)C1 (centres undefined) was tested. Which percent response did it give?
The percent response was 24% (active).

O=C(Nc1cccc(-c2cccc(Cl)c2)c1)C1CCN(C2CCC2)CC1 was tested. Which percent response did it give?
The percent response was 14%.

With CCOC(=O)c1cccc(NC(=O)c2ccc(F)cc2F)c1 as the compound, how does the percent response read?
The percent response was -1%.

For Cc1ccc(NC(=O)COC(=O)C2C3CC4OC(=O)C2C4C3)cc1Cl (centres undefined), which percent response is on record?
The percent response was 5%.
